These results are taken from PubChem BioAssay (NCI).

What all share (test): NCI-60 one-dose screen, 48 h (100 = growth as untreated, 0 = no growth, -100 = all killed)
Conditions in all cases: 10 µM unless noted

The test system of assay [1] is SK-MEL-2 melanoma.
Assay [2] concerns EKVX NSCLC.
In assay [3] the test system is SN12C renal.
In assay [4] the test system is UO-31 renal.
The test system of assay [5] is TK-10 renal.
The test system of assay [6] is ACHN renal.
For assay [7], the system named is CAKI-1 renal.
Assay [8] concerns A498 renal.
For assay [9], the system named is CCRF-CEM leukemia.
Assay [10] has as its system MOLT-4 leukemia.
Assay [11] concerns RPMI-8226 leukemia.
Assay [12] concerns OVCAR-8 ovarian.
Assay [13] concerns OVCAR-5 ovarian.
The test system of assay [14] is OVCAR-4 ovarian.
Assay [15] has as its system SK-OV-3 ovarian.
Assay [16] deals with IGROV1 ovarian.
In assay [17] the test system is OVCAR-3 ovarian.
The subject of assay [18] is HS 578T breast.
The test system of assay [19] is NCI/ADR-RES ovarian.
Assay [20] has as its system SR leukemia.

The structures appear in SMILES notation. This is part of a sample that, as a whole, favours compounds with a hit. Of some 83,000 tested, about 20% had one in any assay.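 Interpretation: 100, growth as untreated; towards 0, rising growth inhibition; 0, no net growth; 0 to -100, cell death. Compounds scoring below 10 were considered active.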 Unmarked numbers belong to inactive results. The source made the active and inactive calls.

`O=C(CN(C(=O)Cn1c(=O)n2nnnc2c2ccccc21)c1ccccc1C(F)(F)F)Nc1ccc(C(F)(F)F)cc1`: the growth in assay [1] is 105%; in assay [2] it was 101%; in assay [3], 100%; in [4] it was 81.1%; in [5], 111%; in assay [6], 102%. Besides, the growth in assay [7] is 99.2%; in assay [8], 116%; in assay [9] it was 107%; in [10] it was 104%; in assay [11] it was 103%; in [12], 100%. Also, the growth in [13] was 106%; in assay [14], 97.1%; in assay [15], 103%; in [16], 88.1%; in assay [17] it was 110%; in assay [18] it was 103%. In [19], the growth is 106%.
In the case of `COc1ccc(/C=C/C(=O)c2ccc(O)c(CN3CCN(c4cc5c(cc4F)c(=O)c(C(=O)O)cn5C4CC4)CC3)c2)cc1`, the growth in assay [1] was 34.5%; in assay [2], 57.3%; in assay [3] it was 7.55% (active); in [4] it was 3.15% (active); in assay [5] it was 52.7%; in assay [6] it was 25.5%. Besides, the growth was 32% in [7]; -0.877% (active) in [8]; 28.6% in assay [9]; 45.7% in [10]; -3.49% (active) in [11]; 13.2% in assay [12]. Further, the growth was 47.5% in assay [13]; 88.1% in assay [14]; 46.5% in assay [15]; 33.8% in assay [16]; 19.1% in assay [17]; 35.4% in [18]. Moreover, the growth in assay [19] is 43.1%.
In the case of `Cc1ccc2c(C(C[N+](=O)[O-])c3ccco3)c(-c3ccccc3)[nH]c2c1` (configuration not stated), the growth is 9.58% (active) in [1]; 39.8% in assay [2]; 39.1% in [3]; 38.9% in assay [4]; 64.2% in [5]; 30.6% in assay [6]. The growth is 23.8% in [7]; 12.3% in [8]; 14.4% in assay [9]; 21% in assay [10]; 27.4% in [11]; 48.1% in [12]. The growth in assay [13] is 54.9%; in assay [14], 64.2%; in [15], 21.7%; in assay [16], 29%; in assay [17] it was 14.2%; in assay [18], 16.2%. Further, the growth in assay [19] was 7.41% (active).
`COc1cc(C2CC(=O)c3ccccc3N2)cc(OC)c1OC` (configuration not stated): the growth is 74.3% in assay [1]; 103% in assay [2]; 92% in [3]; 92.4% in [4]; 105% in assay [5]; 102% in assay [6]. Further, the growth in [7] is 93.4%; in assay [8], 83.7%; in assay [9], 95.5%; in assay [10] it was 97%; in [20], 99.6%; in assay [11], 91.3%. The growth in [12] is 94.3%; in assay [13] it was 103%; in assay [14] it was 97.4%; in assay [16], 99%; in [17], 110%; in assay [18], 99.1%. Further, in [19], the growth was 101%.
Consider `C=CC(=O)Nc1cccc(-c2nc(SC)nc(NCCc3ccc(OC)c(OC)c3)c2C#N)c1`, for which the growth in assay [1] is 65.7%; in assay [2], 43.8%; in assay [3], 47.6%; in assay [4], 45.1%; in [5] it was 82.4%; in assay [6] it was 35.7%. The growth in [7] is 52.8%; in [8], 18.5%; in [9], 26.3%; in [10] it was 2.39% (active); in [11], 9.33% (active); in [12], 30.7%. Also, the growth in [13] was 91.7%; in [14], 19.4%; in assay [15], 89.3%; in [16], 65.7%; in assay [17], 53.6%; in assay [18] it was 71.1%. In [19], the growth was 23.7%.
Take `COc1cc(/C=C/c2cc(O)c3cc(C(C)=O)c(=O)oc3c2)cc2c1O[C@]1(C)CC[C@@H](O)C(C)(C)[C@H]1C2`: the growth in assay [1] is 50.1%; in assay [2] it was 59.3%; in [3] it was 64.7%; in assay [4] it was -42.8% (active); in assay [5], 97.9%; in [6], 40.9%. The growth in assay [7] was 29.8%; in assay [8], -51.5% (active); in assay [9], 22.1%; in assay [10], -5.7% (active); in assay [11], -22.6% (active); in assay [12] it was 84.4%. Further, the growth in assay [13] was 70.6%; in [14] it was 66.1%; in assay [15], 64.2%; in assay [16] it was 53.1%; in [17], 84.6%; in [18] it was 2.8% (active). In [19], the growth was 83.6%.
For `N#Cc1c(-c2ccc(Cl)cc2)nc(NN=Cc2ccco2)nc1N1CCOCC1`, the growth in assay [1] is 82.3%; in [2], 46.5%; in assay [3], 82.1%; in assay [4] it was 27.1%; in [5], 68.8%; in assay [6], 76.7%. Besides, the growth in [7] was 62.8%; in assay [8] it was -19.9% (active); in assay [9] it was 88.7%; in assay [10] it was 83%; in [11], 66.5%; in assay [12] it was 87.9%. Besides, the growth was 76.9% in [13]; 65.9% in [14]; 49.4% in [15]; 25.9% in assay [16]; 66.6% in [17]; 68.2% in assay [18]. For the same molecule, the growth in assay [19] was 75.8%.
Consider `OCc1ccc(N2CCc3cccc(F)c3C2)cc1Cl`, for which the growth in assay [1] was 91.1% [0.1 µM]; in [2] it was 104% [0.1 µM]; in [3], 92.9% [0.1 µM]; in [4], 91.6% [0.1 µM]; in assay [5], -0.0842% [0.1 µM] (active); in assay [6] it was 108% [0.1 µM]. Moreover, the growth was 63.5% [0.1 µM] in assay [7]; -16.3% [0.1 µM] (active) in assay [8]; 96% [0.1 µM] in assay [9]; 100% [0.1 µM] in assay [10]; 71.4% [0.1 µM] in assay [11]; 91.4% [0.1 µM] in assay [12]. The growth in [13] is -11.7% [0.1 µM] (active); in [14], 32.7% [0.1 µM]; in assay [15], 72.5% [0.1 µM]; in assay [16], 21.2% [0.1 µM]; in [17], 11.8% [0.1 µM]; in assay [18], 99.2% [0.1 µM]. Further, in [19], the growth was 87% [0.1 µM].
